{"source": "PubChem BioAssay (NCI)", "note": "This is part of a sample that, as a whole, favours compounds with a hit. Of some 83,000 tested, about 20% had one in any assay.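 How to read the values: 0–100, growth inhibition (40 = 60% inhibited); 0, no net growth; -100 to 0, cell death (-40 = 40% of starting cells died; -100 = all dead).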 Unmarked numbers belong to inactive results. Active and inactive are the calls of the source."}
{"system": "IGROV1 ovarian", "test": "NCI-60 one-dose screen, 48 h (100 = growth as untreated, 0 = no growth, -100 = all killed)", "conditions": "10 µM unless noted", "experimental": "Growth inhibition of the IGROV1 human tumor cell line is measured as a screen for anti-cancer activity. Cells are grown in 96 well plates and exposed to the test compound for 48 hours. Compounds are tested at a single concentration, which is 10^-5 M for most compounds. The reported endpoint is percent growth (GI% or GIPRCNT), where numbers from 0 - 100% represent growth inhibition, and numbers from -100% - 0 represent cell death. For example, a value of 40 represents 60% growth inhibition. A value of 0 means no net growth occurred over the course of the experiment. A value of -40 indicates 40% of cells at the beginning of the experiment died by the end of the experiment. A value of -100 means all cells are dead at the end of the experiment.\nNCI-60 Human Tumor Cell Lines Screen was performed using the standard one-dose NCI protocol, which is described in more detail at https://dtp.cancer.gov/discovery_development/nci-60/default.htm.\nCompounds with GIPRCNT values below 10 were considered active. Activity score was based on GIPRCNT using the following formula: […]\nScore is 0 for GIPRCNT values of 100 or above, 50 for GIPRCNT values of 0, and 100 for GIPRCNT values of -100."}
{"molecule": "Oc1[nH]c2ccccc2c1Nn1c(N=N/C=c2/ccc3c(c2)C=NN=3)n[nH]c1=S", "growth": "74.6%"}
{"molecule": "CCOC(=O)c1c(N)c(C#N)cn1-c1cc(OC)c(OC)c(OC)c1", "growth": "105%"}
{"molecule": "CCN(CC)c1ccc2c(c1)Oc1nc(N)c(C#N)c(N)c1C2Sc1ccc(C)cc1", "note": "(stereo not given)", "growth": "-87.4% (active)"}
{"molecule": "CCN1CCN(Cc2ccc(C(=O)Nc3ccc(C)c(Oc4ccc(-c5[nH]nc6ncnc(N)c56)cc4)c3)cc2C(F)(F)F)CC1", "growth": "82.1%"}
{"molecule": "CC(O)c1cc2ccccc2c(=O)o1", "note": "(stereo not given)", "growth": "107%"}
{"molecule": "COc1ccc([C@H]2[C@H](O)C(=O)N2c2cc(OC)c(OC)c(OC)c2)cc1F", "growth": "19.2%"}
{"molecule": "NC(N)=Nc1ccc(Oc2cccc(NC(N)=Nc3ccc(I)cc3F)c2)cc1", "growth": "32.9%"}
{"molecule": "COC(=O)c1ccc(NC2=C/C(=N/S(=O)(=O)c3ccc(C(=O)O)cc3)c3ccccc3C2=O)cc1", "growth": "11.3%"}
{"molecule": "COc1ccc(/C=N/NC2=NC3C(S2)N(C)C(=O)N3C)cc1", "note": "(stereo not given)", "growth": "40.9%"}
{"molecule": "C[C@@H]1C[C@H]2C(=O)O[C@@H](C)C(NC(=O)[C@H](Cc3cc(F)cc(F)c3)NC(=O)Nc3ccc(Cl)cc3F)C(=O)N3CCC[C@H]3C(=O)N3CCCC[C@H]3C(=O)N[C@@H](CO)C(=O)N2C1", "note": "(stereo not given in full)", "growth": "47.9%"}
{"molecule": "COc1ccc(N2C(=O)c3cc(Cl)ccc3NC2SCc2ccccc2)cc1", "note": "(stereo not given)", "growth": "99.5%"}
{"molecule": "CCc1cccc2c3c(sc12)C(c1ccc(OC)cc1)C(C#N)=C(/N=C/c1ccc(Cl)cc1)O3", "note": "(stereo not given)", "growth": "42.6%"}
{"molecule": "NC(N)=Nc1ccc(Oc2cccc(Nc3ccc(Cl)c(C(F)(F)F)c3)c2)cn1", "growth": "-38.2% (active)"}
{"molecule": "C#Cc1nc(C(C)=O)cs1", "growth": "101%"}
{"molecule": "COc1ccc(C2CC(c3ccc(Nc4nc(NCCO)nc(N5CCOCC5)n4)cc3)=Nc3c(N)nc(N)nc3N2)cc1", "note": "(stereo not given)", "growth": "105%"}
{"molecule": "O=C(NCCN1CCCC1)c1ccc(-c2nc3ccc4[nH]ncc4c3c3c2CCCC3)cc1", "growth": "1.22% (active)"}
{"molecule": "Cc1cc2nc(C(Cl)Cl)nc(-c3cccs3)n2n1", "growth": "43.2%"}
{"molecule": "CCNC(=O)N1CCc2cc(OC)c(OCCc3ccc(OC)cc3)cc2C1c1ccc([N+](=O)[O-])cc1C", "note": "(stereo not given)", "growth": "24.9%"}
{"molecule": "CCCCCCCn1cc2c(NCCc3ccccc3)ncnc2n1", "growth": "97.5%"}
{"molecule": "N#Cc1cnc2ccc(-c3cnc4[nH]ncc4c3)cc2c1N1CCc2cc(F)c(Cl)cc21", "growth": "-31% (active)"}
{"molecule": "O=C(Cn1c(-c2ccccc2)nc2cc(Cl)c(Cl)cc21)N=Nc1c(O)[nH]c2ccc(Cl)cc12", "growth": "87.9%"}
{"molecule": "CC/C(=C/c1c(O)cccc1OC)c1ccc2c(OC)cccc2[o+]1", "growth": "102%"}
{"molecule": "COc1cccc(C(=O)Nc2cccc(C#Cc3cccc4[nH]nc(N)c34)c2)c1", "growth": "59.9%"}
{"molecule": "CCCCCc1ccc(S(=O)(=O)Nc2cccc(-c3csc(NCCN4CCN(C)CC4)n3)c2)cc1", "growth": "79.9%"}
{"molecule": "O=C(CN1CCN(c2cc(=O)n(-c3ccccc3)c3ccccc23)CC1)Nc1nc(-c2ccccc2)cs1", "growth": "67.5%"}
{"molecule": "O=C(CSc1nnc(-c2ccc(Cl)cc2)n1-c1ccccc1)Nc1cccc(Cl)c1", "growth": "46.7%"}
{"molecule": "CN1CCN(Cc2ccc(NC(=O)c3cncc(C#Cc4cnn5cccnc45)c3)cc2C(F)(F)F)CC1", "growth": "5.44% (active)"}
{"molecule": "CCOc1ccc(C(=O)Nc2ncc(Cc3ccc(F)cc3)s2)cc1", "growth": "40%"}
{"molecule": "O=S(=O)(NCCCNc1nccc(-c2[nH]c(-c3ccccc3)nc2-c2ccc(Cl)c(O)c2)n1)c1cccc2ccccc12", "growth": "28.7%"}
{"molecule": "O=C(Nc1nc2ccc([N+](=O)[O-])cc2s1)Nc1ccccc1Br", "growth": "47.3%"}
{"molecule": "Cc1ccc(-c2cc3nc(C(Cl)Cl)nc(-c4ccco4)n3n2)cc1", "growth": "64.5%"}
{"molecule": "O=C1[C@H]2Cc3c([nH]c4ccccc34)[C@@H](c3c(Cl)cccc3Cl)N2C(=O)CN1C1CCN(CC2CCCCC2)CC1", "growth": "53.2%"}
{"molecule": "O=C(Nc1nc2ccc([N+](=O)[O-])cc2s1)Nc1ccccc1Cl", "growth": "39.1%"}
{"molecule": "Cn1cc(-c2cc(N)n3nc(-c4cn(C)c5ccccc45)cc3n2)c2ccccc21", "growth": "104%"}
{"molecule": "COc1cc(OC)c(/C=C/S(=O)(=O)Cc2ccc(OC)c(NCC(=O)NO)c2)c(OC)c1", "growth": "9.44% (active)"}
{"molecule": "COc1cc(Cn2cc3c(c2)-c2onc(CN4CCOCC4)c2CC3)cc(OC)c1OC", "growth": "99.8%"}
{"molecule": "CNC(=O)c1c(NC(=O)c2cccc(C(F)(F)F)c2F)sc2c1CCC(=O)C2", "growth": "10.5%"}
{"molecule": "CCOc1ccc(NC2=C(Cl)C(=O)c3nc(C)ccc3C2=O)cc1", "growth": "-82.4% (active)"}
{"molecule": "O=C1Nc2ccccc2/C1=C/c1ccc(CO)n1-c1ccc(Cl)cc1", "growth": "48.1%"}
{"molecule": "COc1cc(/C=C2\\C(=O)Nc3cc(Cl)ccc32)ccc1OCc1ccc(F)cc1", "growth": "72.7%"}
